Nile Red retention ratio vs DMSO data for 74 compounds are collected here from PubChem BioAssay AID588520 (NMMLSC, 2011).

Each structure is given as a SMILES string. Among all 1,700 compounds or so, about 65 (4%) were called active. The list is a sample of the results. Values without a mark were called inactive. Rule as the data show it: active = Nile Red retention ratio vs DMSO above about 190%; inactive = the rest.

The subject of the assay is Candida albicans drug resistance protein 2 (Cdr2) efflux pump, expressed in S. cerevisiae. Briefly: inhibitors of Candida albicans Cdr2 efflux pump, confirmation, S. cerevisiae AD/CaCDR2, flow cytometry, cherry pick 1, singleplex (AID 588520).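 Also: higher ratio means more blocking of Cdr2 efflux of the dye.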 The following applies: at 10 µM, hits give high values. (In general: Flow cytometry measures light scatter and fluorescence of single cells or particles in a stream.)
In the case of `Cc1ccc(/C=C(\C#N)C(=O)Nc2cccc3ncccc23)o1`, the Nile Red retention ratio vs DMSO was 93%.
Under `CSCCC(NS(=O)(=O)c1ccc(C)cc1)C(=O)N1CCCC1` (centres undefined) stands 89.3%; under `CC[n+]1cc(C)ccc1/C=C/c1ccc(N(C)C)cc1`, 118%.
Under `CCCc1nnc(SCC(=O)Nc2ccc(C(=O)OCC)cc2)o1` stands 133%; under `C[n+]1ccc(/C=C/c2c[nH]c3ccccc23)cc1`, 140%; under `COc1ccc(NC(=S)N2CCc3cc(OC)c(OC)cc3C2)cc1`, 99.3%.
Consider `COc1ccc(C(=O)NC2CCCc3c2cnn3-c2cccc(C)c2C)c(OC)n1` (centres undefined), for which the Nile Red retention ratio vs DMSO is 93.2%.
Under `O=C(Cc1ccccc1)NCC1OCCc2ccccc21` (centres undefined) stands 117%; under `CCCc1nc(N2CCN(C)CC2)c2sc(=S)n(-c3ccccc3)c2n1`, 99.6%.
For `CCOC(=O)c1c(NC(=S)NC(=O)c2ccco2)sc2c1CCCC2`, the Nile Red retention ratio vs DMSO was 95.4%.
As for `Cc1nn(C)cc1C(=O)Nc1ccccc1Br`, the Nile Red retention ratio vs DMSO is 104%.
Under `CCCCCC(=O)Nc1ccc(C(=O)N/N=C/c2ccc([N+](=O)[O-])cc2)cc1` stands 105%; under `CCOc1ccc2nc(Cl)c(C3CC(c4ccccc4)=NN3C(=O)c3cccs3)cc2c1` (centres undefined), 131%.
The result for `Cc1csc(NC(=O)c2ccc(-c3ccc(Cl)cc3Cl)o2)n1` reads 104%; that for `O=C(CN1C(=O)C2C3CCC(C3)C2C1=O)Oc1ccc2ccccc2c1` (centres undefined), 105%; that for `CCCCN1C(=O)/C(=C/C=C2/C=Cc3ccccc3N2CC)SC1=S`, 108%.
As for `COc1ccc(-c2sc3ccccc3c2-c2ccc(OCCN3CCOCC3)cc2)cc1`, the Nile Red retention ratio vs DMSO was 101%.
Under `COc1ccc2[nH]c3c(C)c4cc[n+](C)cc4c(C)c3c2c1` stands 97.2%.
Turning to `O=C(NCc1ccccc1)C(=O)NCC1OCCN1S(=O)(=O)c1ccc(Br)cc1` (centres undefined), the Nile Red retention ratio vs DMSO is 84.8%.
The result for `CN(C)S(=O)(=O)c1cc(C(=O)Nc2ccn(C)n2)c(Cl)cc1Cl` reads 99.3%; that for `CCOC(=O)CNC(=O)CSc1nnnn1-c1cc(C)ccc1C`, 102%; that for `CC(C)C(=O)N1CCC2(CC1)Oc1ccc(F)cc1C(=O)C21CC(c2ccccc2)=NO1` (centres undefined), 102%.
On to `COc1cccc(NC(=O)CN(C)C(=O)/C=C/c2cc(OC)ccc2OC)c1`, for which the Nile Red retention ratio vs DMSO was 97.5%.
Under `CN1CCN(S(=O)(=O)c2ccc(NC(=S)NC(=O)C3CC3)cc2)CC1` stands 103%.
Turning to `Cc1nn(C)cc1N1C(=O)c2cccc3c(N)ccc(c23)C1=O`, the Nile Red retention ratio vs DMSO was 106%.
Consider `CCOc1ccccc1/C=c1\sc2nc(-c3ccco3)nn2c1=O`, for which the Nile Red retention ratio vs DMSO is 116%.
Take `CCOc1ccc(C2/C(=C(/O)c3ccc4c(c3)CC(C)O4)C(=O)C(=O)N2CCCn2ccnc2)cc1` (centres undefined): the Nile Red retention ratio vs DMSO was 94.1%.
The result for `COc1ccc(C(=O)NC2CC(C)(C)Cc3c2cnn3-c2ccccc2)c(OC)c1` (centres undefined) reads 100%; that for `O=C(CNC(=O)c1ccc(-c2ccccc2)cc1)OCc1ccc(Cl)cc1`, 120%; that for `Cc1ccc(Cn2c(C)nc3c(c2=O)c2nc4ccccc4nc2n3Cc2ccco2)cc1`, 104%.
The result for `CCNC(=O)c1c(O)c2cccc3c2n(c1=O)CC3` reads 107%; that for `COc1ccc(/C=C(\C#N)c2c[nH]c3ccccc23)cc1`, 98.5%.
Under `COc1ccccc1CSc1ncc(-c2ccc([N+](=O)[O-])cc2)[nH]1` stands 87.5%; under `COc1ccc(S(=O)(=O)N2CCOC2CNC(=O)C(=O)NCc2ccc(F)cc2)cc1` (centres undefined), 114%; under `C=CCC[C@@H](Cc1ccc(F)cc1)C(=O)OC[C@H](Cc1c[nH]c2ccccc12)NC(=O)[C@@H](CC=C)CC(=O)N(CCO)Cc1ccccc1`, 123%.
Regarding `NNC(=O)COc1ccc(C2SCCS2)cc1`, the Nile Red retention ratio vs DMSO is 98.5%.
Turning to `Cc1ccc(N=C2NC(=O)/C(=C/C=C/c3ccco3)S2)cc1C`, the Nile Red retention ratio vs DMSO was 114%.
Regarding `Cc1c(CCOC(=O)CC23CC4CC(CC(C)(C4)C2)C3)sc[n+]1Cc1ccc([N+](=O)[O-])cc1`, the Nile Red retention ratio vs DMSO was 821% (active).
`CC12CCC(C(=O)N(c3cccc(Cl)c3)C1=O)C2(C)C` (centres undefined): the Nile Red retention ratio vs DMSO was 110%.
On to `CCn1c(/C=C/c2ccc([N+](=O)[O-])o2)nc2ccccc2c1=O`, for which the Nile Red retention ratio vs DMSO is 212% (active).
For the compound `CCc1ccc(NC(=O)Cn2ncn3c(cc4ccccc43)c2=O)cc1`, the Nile Red retention ratio vs DMSO is 101%.
Under `Cc1nc2c(C(=O)NCc3ccc4c(c3)OCO4)c[nH]n2c(=O)c1Cc1ccccc1F` stands 108%.
Take `CC(/C=C/c1ccccc1)=N\NC(=O)C1CC1(C)c1ccccc1` (centres undefined): the Nile Red retention ratio vs DMSO is 94%.
The result for `Cc1ccc(Cn2nnc3c(=O)[nH]c(C4CCN(S(=O)(=O)/C=C/c5ccccc5)CC4)nc32)cc1` reads 93%; that for `Cc1cccc(NC(=O)COc2ccccc2C)n1`, 95.6%.
For the compound `O=C(Cn1c(COc2ccccc2)nc2ccccc21)Nc1cc(Cl)c(Cl)cc1Cl`, the Nile Red retention ratio vs DMSO is 110%.
The result for `Cc1cc(C(=O)Nc2ccc(C)c(S(=O)(=O)N3CCOCC3)c2)c2ccccc2n1` reads 83.1%; that for `Cc1ccc2c(c1)NC(=O)[C@@]1(C)[C@@H](c3ccccc3)[C@H]3COc4ccc(Cl)cc4[C@@H]3N1C2=O`, 102%.
Under `CSCCC(NC(=O)COc1ccccc1)C(=O)OCCOc1ccc(Br)cc1` (centres undefined) stands 91.4%.
The result for `O=C(CCCCCn1c(=O)[nH]c2ccccc2c1=O)NCCc1c[nH]c2ccccc12` reads 96.3%.
As to `O=C(CSc1nnc(-c2cccnc2)n1Cc1ccco1)c1ccc(Cl)c(Cl)c1`, the Nile Red retention ratio vs DMSO was 107%.
`Cc1oc2cc3oc(=O)ccc3cc2c1C`: the Nile Red retention ratio vs DMSO was 107%.
For `COc1ccccc1NC(=O)C1CCCN1S(=O)(=O)c1ccc(Cl)cc1` (centres undefined), the Nile Red retention ratio vs DMSO is 99.7%.
As to `Cc1cc(/C=N/NC(=O)CC2(C)OCCO2)c(C)n1-c1ccc(Cl)c(Cl)c1`, the Nile Red retention ratio vs DMSO is 101%.
`O=C(/C=C/c1c(Cl)cccc1Cl)NCc1ccccc1`: the Nile Red retention ratio vs DMSO was 102%.
The result for `CCNc1c(NS(=O)(=O)c2ccc(C3CCCCC3)cc2)c(=O)oc2ccccc12` reads 98.7%; that for `O=C1NC(=O)C2C1C(c1ccc([N+](=O)[O-])cc1)=NN2Cc1ccccc1` (centres undefined), 112%.
The result for `COc1ccc(C(=O)C2CCCN(Cc3cccn3-c3ccccn3)C2)c(C)c1` (centres undefined) reads 98.5%; that for `CCOc1ccc(/C=C2\SC(=S)N(NC(=O)c3ccncc3)C2=O)cc1OC`, 105%; that for `C/C(N)=C(/C#N)C(=O)COC(=O)c1cc(-c2cccc(Br)c2)nc2ccccc12`, 110%.
The result for `O=S(=O)(c1ccccc1)N1CCc2ccccc21` reads 83.1%; that for `CCCCCCCCCCCCCCCC(=O)OC/C=C(C)/C=C/C=C(C)/C=C/C1=C(C)CCCC1(C)C`, 123%.
Turning to `Cc1ccc(OCc2cc(C(=O)N(C)CCc3ccccc3)no2)cc1C`, the Nile Red retention ratio vs DMSO was 97.7%.
In the case of `O=C(OCc1ccc(-c2ccccc2)cc1)c1cccc(O)c1`, the Nile Red retention ratio vs DMSO is 108%.
Under `COc1ccc(C(=O)NC(=S)Nc2ccc(N3CCCC3)cc2)cc1OC` stands 95.1%; under `COc1ccccc1/C=C/C=N/n1c(-c2ccc(Cl)cc2Cl)n[nH]c1=S`, 119%; under `Cc1ccc2[nH]c3c(=O)n(CC(=O)NCCc4ccc(Cl)cc4)ncc3c2c1`, 137%.
Under `O=C(Nc1ccc(NC(=O)c2cccs2)cc1)c1ccc2ccccc2c1` stands 108%.
Under `CC(/C=N/NC(=O)c1cc(-c2ccc3ccccc3c2)n[nH]1)=C\c1ccco1` stands 95.4%; under `CC1CCc2c(sc(NC(=O)c3ccc(Cn4cc(Br)cn4)o3)c2C(N)=O)C1` (centres undefined), 108%.
For the compound `Cc1cc(C)cc(NC(=O)C(OC(=O)c2ccc(O)cc2)c2ccccc2)c1` (centres undefined), the Nile Red retention ratio vs DMSO was 101%.
Under `CCCCOc1ccc(C(=O)NCC(=O)OCC(=O)c2c(N)n(C)c(=O)n(C)c2=O)cc1` stands 103%; under `CN=C(c1ccccc1)c1c(C)cccc1C`, 107%; under `O=C(Cc1ccc(Br)cc1)N1CCN(c2ccccn2)CC1`, 85.2%.
